Inconclusive results are not listed. A call without a number means that no potency is given here. Activity calls are given as the source filed them. The call rests on the fitted dose curve; in most records, active means well fitted cell-killing curve with a large enough effect in the repeat runs; inconclusive means weak or mixed curves; inactive means no such curve, though single readings can be large or run the other way.
Test: qHTS assay to identify small molecule antagonists of the androgen receptor (AR) signaling pathway - cell viability counter screen (AID 743033; further: nearly all actives have a fitted effect of over 45% in size)
Details: AR-bla HEK293 viability, CellTiter-Glo luminescence, 16 h; series mostly up to 58.5 µM
Potency means the concentration at half of the fitted maximal effect.

Structure (SMILES)	Potency
CCOC(=O)COc1ccc2c(=O)cc(-c3ccccc3)oc2c1	inactive
CC/C=C\C/C=C\C/C=C\C/C=C\C/C=C\C/C=C\CCC(=O)O	inactive
CC(C)C[C@@H](NC(=O)[C@@H](O)[C@H](N)Cc1ccccc1)C(=O)O	inactive
O=C(O)c1ccc(NC2OC[C@@H](O)[C@H](O)[C@H]2O)cc1 (some centres undefined)	inactive
O=C1CCCCCCCCCCCCCC1	inactive
c1ccc2c(c1)OCC(CN1CCCCC1)O2 (centres undefined)	inactive
CN=C(N)NCCC[C@H](N)C(=O)O	inactive
C[N+]1(CCCCC[N+]2(C)CCCC2)CCCC1	inactive
Cc1cc(-c2ccc(N=Nc3ccc4c(S(=O)(=O)O)cc(S(=O)(=O)O)c(N)c4c3O)c(C)c2)ccc1N=Nc1ccc2c(S(=O)(=O)O)cc(S(=O)(=O)O)c(N)c2c1O	inactive
O=C(O)[C@@H]1C[C@H](CP(=O)(O)O)CCN1	inactive
Cc1c(O)c(=O)ccn1C	inactive
CC1(C)S[C@@H]2[C@H](N3C(=O)C(c4ccccc4)NC3(C)C)C(=O)N2[C@H]1C(=O)O (some centres undefined)	inactive
CN1CCN(CCCN2c3ccccc3Sc3ccc(Cl)cc32)CC1	23.9 µM (active)
COc1ccc(/C=C/C(=O)Nc2ccccc2C(=O)O)cc1OC	inactive
O=C(O)[C@H]1CN(C/C=C/P(=O)(O)O)CCN1	inactive
CCC(=O)OC(OP(=O)(CCCCc1ccccc1)CC(=O)N1C[C@H](C2CCCCC2)C[C@H]1C(=O)O)C(C)C (some centres undefined)	inactive
CC(C)COC(=O)OCN1C(=O)CN(CCN2CC(=O)N(COC(=O)OCC(C)C)C(=O)C2)CC1=O	inactive
CCCCCCCCCC(=O)NO	inactive
CN(C/C=C/c1ccccc1)Cc1cccc2ccccc12	inactive
CC1CCCC(C)N1NC(=O)c1ccc(Cl)c(S(N)(=O)=O)c1 (centres undefined)	inactive
CC(C)CCC[C@@H](C)[C@H]1CC[C@H]2[C@@H]3CC[C@@H]4C[C@H](O)CC[C@]4(C)[C@H]3CC[C@]12C	inactive
O=[N+]([O-])c1ccc(O)c2ncccc12	10.7 µM (active)
CCCCCCCCCCCCCCCC(=O)OC[C@H](COP(=O)([O-])OCC[N+](C)(C)C)OC(=O)CCCCCCCCCCCCCCC	inactive
Cc1cc(CC(C)CC(C)(C)C)n(O)c(=O)c1 (centres undefined) (tested in a mixture with another compound)	inactive

Source: PubChem BioAssay (Tox21)
